Source: PubChem BioAssay
The list is not random: actives were taken first. Their share in the collection is about 19%.
DT40 TDP1 CPT: qHTS for Inhibitors of human tyrosyl-DNA phosphodiesterase 1 (TDP1): qHTS in cells in presence of CPT; Potency, µM (highest dose often 46.2 µM), without a hit: top-dose activity change, negative = growth inhibition, usual class: inhibitors; 420,000 compounds, 12% hits; chicken DT40 Tdp1-/-;hTDP1 cells + 20 nM CPT, ATP luminescence, 48 h; AID 686979, 2013; further: potency means the concentration at half of the fitted maximal effect; on the % scale 0 is the no-effect control and ±100 the full control effect; nearly all actives have a fitted effect of over 55% in size
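Chicken DT40 Tdp1-/- cells stably complemented with human TDP1 were seeded at 400 cells/well in medium containing 20 nM camptothecin, exposed to pin-transferred compounds, and grown at 37 °C for at least 48 hr. Viability was read as ATP luminescence.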
TDP1 cell noCPT: qHTS for Inhibitors of human tyrosyl-DNA phosphodiesterase 1 (TDP1): qHTS in cells in absence of CPT; 420,000 compounds, 15% hits; DT40 Tdp1-/- hTDP1 cells, no CPT, ATP luminescence, 48 h; Potency, µM (doses to about 46.2 µM), for the others: at the top dose activity change, negative = growth inhibition, hits mostly inhibitors; AID 686978, 2013; further: potency means the concentration at half of the fitted maximal effect; on the % scale 0 is the no-effect control and ±100 the full control effect; nearly all actives have a fitted effect of over 55% in size
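Seeded 400 DT40-hTDP1 cells/well (vehicle DMSO, no 20 nM CPT); pinned compounds; ≥48 hr at 37 °C; CellTiter-Glo luminescence as viability measure.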
IL-1B inflam inh: qHTS for Inhibitors of Inflammasome Signaling: IL-1-beta AlphaLISA Primary Screen; THP-1 LPS/ATP IL-1B secretion, AlphaLISA, 16 h; active compounds read low; activity change, % at 57.5 µM; 360,000 compounds, 4.7% hits; AID 743279, 2014; in the data active means activity change below about -50%; inconclusive means mostly about -30% to -49%; further: on the % scale 0 is the no-effect control and ±100 the full control effect
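THP-1 cells pretreated 1 hr with compounds (up to 57.5 uM final), then stimulated with LPS (250 ng/mL final) plus ATP (1.25 mM final); secreted IL-1B measured by AlphaLISA after 16 hr, decreased signal indicating inhibition.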
HepG2 viability: qHTS for Inhibitors of TGF-b: Cytotox Counterscreen | AID 588856, 2011 | 410,000 compounds, 0.76% hits | Potency, µM (top dose mostly 46.1 µM), without a hit: at the highest dose activity change, negative = cytotoxicity, usual class: cytotoxic | HepG2 CAGA-GFP viability, ATP luminescence, 18 h; further: potency means the concentration at half of the fitted maximal effect
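CellTiter-Glo luminescence gave cytotoxicity after 18 hours at 37 degrees C. The cells were HepG2 CAGA-GFP in 1% FBS DMEM, stimulated with 500 pg/mL TGF-beta after compound addition. %Activity was normalised to no-cell wells (complete cell-killing) and DMSO (no toxicity), and curves were fitted and classified.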
S-ASM inh: Inhibitors of Secretory Acid Sphingomyelinase (S-ASM): qHTS. Sphingomyelin phosphodiesterase (Homo sapiens), P17405. placental ASM, HMU-PC fluorogenic substrate, 60 min. Potency, µM (doses to about 57.5 µM), for the others: at the top dose activity change, negative = inhibition, most hits filed as inhibitors. AID 504937, 2011. 340,000 compounds, 0.006% hits; further: potency means the concentration at half of the fitted maximal effect
Target sequence (P17405 47-631 limits assumed): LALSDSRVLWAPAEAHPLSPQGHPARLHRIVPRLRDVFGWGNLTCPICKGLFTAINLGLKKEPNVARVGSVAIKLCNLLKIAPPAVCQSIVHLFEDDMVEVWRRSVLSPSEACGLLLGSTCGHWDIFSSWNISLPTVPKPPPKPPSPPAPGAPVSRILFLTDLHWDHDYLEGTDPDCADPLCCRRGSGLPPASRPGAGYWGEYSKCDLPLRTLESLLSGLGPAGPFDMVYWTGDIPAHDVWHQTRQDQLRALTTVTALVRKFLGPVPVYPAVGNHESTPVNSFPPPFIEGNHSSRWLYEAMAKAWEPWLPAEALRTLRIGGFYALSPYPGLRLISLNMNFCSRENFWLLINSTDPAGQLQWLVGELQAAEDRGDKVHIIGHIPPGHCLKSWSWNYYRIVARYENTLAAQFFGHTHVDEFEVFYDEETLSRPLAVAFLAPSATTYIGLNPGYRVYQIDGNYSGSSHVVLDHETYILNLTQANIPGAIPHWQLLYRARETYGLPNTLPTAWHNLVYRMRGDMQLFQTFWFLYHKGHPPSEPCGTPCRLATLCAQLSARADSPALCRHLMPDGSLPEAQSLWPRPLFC
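HMU-PC0 cleavage (9 uM final) by human placental ASM, 60 min at 37 °C following 10 min compound exposure at RT; stopped at pH 10, fluorescence Ex 386/Em 447 nm.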
TGFb inhibitor: qHTS for Inhibitors of TGF-b; 410,000 compounds, 1.2% hits; HepG2 CAGA-GFP TGF-b/SMAD3 reporter, GFP fluorescence, 18 h; TGF-beta stimulated, 500 pg/mL final; Potency, µM (doses to about 46.1 µM), without a hit: at the top dose activity, negative = inhibition, actives largely listed as inhibitors; further: potency means the concentration at half of the fitted maximal effect; on the % scale 0 is the no-effect control and ±100 the full control effect; nearly all actives have a fitted effect of over 65% in size
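HEPG2 CAGA-GFP cells (1000/well, DMEM with 1% FBS) were pre-incubated 2 h at 37 degrees C, given compound by pin tool, then stimulated with TGF-beta at 500 pg/mL final for 18 h before per-cell GFP fluorescence imaging.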
An asterisk follows results filed as active; ? = inconclusive; . = no result given. Unless noted, the call rests on the fitted dose curve; in most records, active means well fitted curve in the direction sought with a large enough effect; inconclusive means small, poorly fitted or top-dose-only effect, or another doubt; inactive means no such curve, though single readings can be large; an effect the other way counts as inactive or inconclusive.

SMILES	DT40 TDP1 CPT	TDP1 cell noCPT	IL-1B inflam inh	HepG2 viability	S-ASM inh	TGFb inhibitor
N#C/C(=C\c1ccccc1Cl)C(=O)Nc1ccccn1	13.7%	-19.8%	12.9	-0.7%	6.8%	12.2%
CC(C)(C)n1nnnc1C(c1cccnc1)N1CCN(C2CCCCC2)CC1 (stereo not given)	-1.2%	2.0%	8.5	9.2%	5.6%	12.3%
Oc1ccc(C2CNCc3sccc32)cc1O (stereo not given)	14.6µM*	20.6µM*	2.9	-19.8%	8.0%	-25.5%
COc1ccc(CNS(=O)(=O)c2ccc(-c3ccc(=O)[nH]n3)s2)cc1OC	?	10.2%	24.5	-1.6%	-2.2%	-0.3%
CC(C)(C)c1ccc(S(=O)(=O)N2CCN(C3CCCC3)CC2)cc1	?	?	19.1	-6.5%	5.9%	-2.6%
O=c1sc2ccccc2n1Cc1ccccc1	-4.7%	-2.0%	39.1	-9.4%	0.1%	2.0%
CCc1ccccc1NC(=O)CNC(=O)CNC(=O)c1cccs1	3.4%	-29.9%	-1.8	4.6%	-0.4%	2.4%
CCCCN1C2=NCCCN2c2cc(C)c(C)cc21	18.4µM*	23.1µM*	-3.0	0.8%	1.0%	0.5%
Cc1cc(C)cc(Nc2cc(C)nc3nncn23)c1	?	?	.	-28.2%	.	?
Cc1cc2oc(C(=O)Nc3ccc(S(=O)(=O)Nc4ncccn4)cc3)cc(=O)c2cc1Cl	-14.7%	4.5%	3.7	2.2%	-1.9%	8.6%
Cc1ccc(N(C(=O)Cc2cccs2)C(C(=O)NC2CCCC2)c2ccncc2)cc1 (stereo not given)	?	-24.9%	6.1	-4.7%	-1.3%	1.1%
Cc1cnc(NC(=O)C2(C)CCN2C(=O)C(C)C)s1 (stereo not given)	2.1%	-8.0%	24.3	-2.0%	.	7.3%
O=C(COc1ccc(Cl)cc1[N+](=O)[O-])N/N=C/c1cccs1	-18.7%	29.1µM*	-19.7	-18.8%	-8.8%	-20.9%
O=C(COC(=O)/C=C/c1ccc(OC(F)F)cc1)Nc1cccc(S(=O)(=O)N2CCOCC2)c1	?	20.6µM*	-10.7	-6.8%	-17.9%	13.4%
FC(F)(F)c1nnc(-c2ccccc2)nc1N1CCCC1	-3.0%	1.0%	-8.2	-11.0%	1.1%	-3.7%
C[C@@H]1CCCCO[C@H](CN(C)C(=O)Nc2ccc3c(c2)OCO3)[C@@H](C)CN([C@H](C)CO)C(=O)c2cc(NS(=O)(=O)c3ccc(F)cc3)ccc2O1	?	20.6µM*	-28.7	-28.5%	.	-12.0%
Cc1cccnc1CN1CCN(Cc2nc(Cc3cccc(F)c3)no2)CC1	-5.7%	4.0%	20.6	24.3%	5.0%	-0.1%
CCCCN(CCCC)CCNC(=O)c1cn(CC)c2ccc(S(=O)(=O)N(C)C3CCCCC3)cc2c1=O	4.61µM*	6.51µM*	-17.3	-4.1%	-0.8%	8.9%
Cc1cc(Nc2cccc(Br)c2)c2ccccc2n1	5.8µM*	10.3µM*	-90.8*	-4.6%	-1.2%	?
O=S(=O)(Nc1ccc(-c2ccccc2)cc1)c1ccccc1	?	?	?	-47.1%	-11.6%	?
COc1ccc(NC(=O)C2=CC(c3cccs3)=NS(=O)(=O)N2C)cc1	?	?	-4.5	-17.1%	-9.9%	8.8%
CCCCC1=CC2=CC(=O)C(C)(OC(=O)CC)C(=O)C2=CN1CCc1ccccn1 (stereo not given)	-4.5%	-4.5%	34.3	-8.2%	144.3%	-6.6%
Cn1c(=O)n(C)c2cc(NS(=O)(=O)c3ccc(F)cc3)c(NCc3ccccc3)cc21	9.2µM*	14.6µM*	.	-19.9%	.	4.5%
Cc1ccccc1NC(=O)c1ccc(CN2CC(=O)N3CCCCC3C2=O)cc1 (stereo not given)	3.3%	-9.5%	4.2	0.6%	4.3%	0.6%
CN1CCN(c2ccc([N+](=O)[O-])cc2C(=O)c2ccc(Br)cc2)CC1	2.31µM*	5.17µM*	-3.0	-0.3%	-6.6%	2.2%
SMILES	DT40 TDP1 CPT	TDP1 cell noCPT	IL-1B inflam inh	HepG2 viability	S-ASM inh	TGFb inhibitor
Cc1ccc(C2Nc3cc(C)c(C)cc3-n3c(-c4ccccc4)c4c(=O)n(C)c(=O)n(C)c4c32)o1 (stereo not given)	7.31µM*	9.2µM*	.	-20.6%	.	-22.3%
COc1ccc(C(=O)c2ccccc2Cl)cc1OC	7.2%	-15.9%	-15.0	-22.4%	1.9%	-2.9%
Cc1ccc(OC2=NS(=O)(=O)c3ccccc32)cc1	2.5%	4.6%	35.3	0.7%	-2.3%	11.1%
O=c1c2ccccc2oc2ccc(C#CC3(O)CCCCC3)cc12	?	?	0.0	-29.7%	-20.4%	?
Cn1ncc2c(Nc3cc(C(F)(F)F)ccc3Cl)ncnc21	?	?	.	-4.2%	.	-1.6%
C=CCC(CC=C)(CNC(=O)C(=O)Nc1cccc(C(F)(F)F)c1)c1ccccc1	18.4µM*	20.6µM*	.	0.3%	.	3.0%
CCNC(=O)c1ccc(C23CC4CC(CC(C4)C2)C3)o1	?	14.6µM*	13.7	-9.0%	-2.9%	-2.6%
COc1ccc(-c2nc3ccccc3n3c(-c4ccc(OC)cc4)c4c(=O)n(C)c(=O)n(C)c4c23)cc1	?	?	.	6.0%	.	-11.0%
Cc1cc(Cl)n2ncc(-c3ccccc3)c2n1	?	29.1µM*	-98.9*	-17.2%	-3.0%	1.3%
O=C(CCCCCn1c(SCC(=O)c2ccccc2)nc2ccccc2c1=O)NCc1ccco1	8.2µM*	20.6µM*	-7.9	-25.8%	1.1%	0.6%
Cc1ccccc1CC(=O)Nc1cccc(S(=O)(=O)N2CCCC2)c1	-8.3%	10.6%	0.0	-28.9%	-1.8%	-21.1%
CCCCn1nnnc1C(c1ccccc1)N1CCN(c2c(Cl)cncc2Cl)CC1 (stereo not given)	?	16.4µM*	0.2	.	.	.
